According to PubChem BioAssay (Tox21):
Values without a mark were called inactive. Records with an inconclusive call do not appear. Entries that show only a call come without a potency. Activity calls are given as the source filed them. Unless noted, the call rests on the fitted dose curve.

Tests used:
[1] = Nuclear factor erythroid 2-related factor 2/antioxidant responsive element (Nrf2/ARE) small molecule agonists: luciferase reporter gene qHTS assay in human keratinocytes (AID 1919969); further: nearly all actives have a fitted effect of over 35% in size; further: potency means the concentration at half of the fitted maximal effect
[2] = molecular target: Gonadotropin-releasing hormone receptor (Homo sapiens) (UniProt P30968); experiment: Human gonadotropin-releasing hormone receptor (GnRHR) small molecule agonists, calcium flux assay in GnRHR-HEK293 cells (AID 1920063); further: nearly all actives have a fitted effect of over 35% in size
Gonadotropin-releasing hormone receptor (Homo sapiens), sequence (P30968 whole entry, looked up): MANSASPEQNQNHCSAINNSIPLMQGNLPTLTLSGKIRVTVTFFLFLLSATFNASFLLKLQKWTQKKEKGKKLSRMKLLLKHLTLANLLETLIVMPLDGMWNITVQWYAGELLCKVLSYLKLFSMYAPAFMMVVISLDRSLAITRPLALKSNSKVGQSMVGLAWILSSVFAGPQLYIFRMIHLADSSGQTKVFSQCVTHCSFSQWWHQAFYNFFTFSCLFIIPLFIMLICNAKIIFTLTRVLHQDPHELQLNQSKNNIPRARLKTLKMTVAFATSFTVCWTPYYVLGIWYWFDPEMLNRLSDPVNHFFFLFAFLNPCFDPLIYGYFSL
Method in brief: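 Compounds dissolved in DMSO are pin-transferred onto dye-loaded GnRHR-HEK293 cells, which were seeded 18 h before at 37 C/5% CO2. Calcium signal is read as fluorescence intensity at 1 s intervals for 3 min.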

[3] = molecular target: KiSS-1 receptor (Homo sapiens) (UniProt Q969F8); experiment: Human kisspeptin (KISS1R) small molecule agonists, calcium flux assay in KISS1R-HEK293 cells (AID 1920064; active means well fitted activation curve with a large enough effect in the repeat runs)
KiSS-1 receptor (Homo sapiens), sequence (Q969F8 whole entry, looked up): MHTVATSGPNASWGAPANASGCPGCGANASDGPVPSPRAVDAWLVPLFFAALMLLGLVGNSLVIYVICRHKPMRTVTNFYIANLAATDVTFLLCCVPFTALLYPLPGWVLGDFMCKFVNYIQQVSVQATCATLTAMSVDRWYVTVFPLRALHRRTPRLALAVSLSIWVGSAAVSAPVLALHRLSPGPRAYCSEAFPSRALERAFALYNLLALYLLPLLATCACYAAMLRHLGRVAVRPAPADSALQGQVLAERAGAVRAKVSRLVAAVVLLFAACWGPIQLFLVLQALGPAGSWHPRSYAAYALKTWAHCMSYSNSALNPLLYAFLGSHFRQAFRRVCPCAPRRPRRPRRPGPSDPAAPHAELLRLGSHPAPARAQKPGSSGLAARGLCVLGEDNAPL
Method in brief: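 Cell line: HEK293, stable human KISS1R. Dye loading 1 h at 37 C after 18 h culture. Read: kinetic fluorescence, 480/540 nm, 3 min at 1 s intervals.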

[4] = G protein-coupled receptor (GPCR) small molecule agonists, calcium flux assay: HEK293 wild type cell line counter screen (AID 1920065)
Method in brief: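 Tox21 10K compounds, 15 concentrations each in triplicate, pin-transferred in DMSO onto dye-loaded cells; kinetic read at 480/540 nm for 3 min, 1 s intervals.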

[5] = p53 small molecule agonists, cell-based qHTS assay with human liver microsomes (AID 1963577);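 further: p53 response element beta-lactamase reporter cells with liver microsomes plus NADPH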
Method in brief: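 With metabolic activation: human liver microsomes (0.5 mg/mL final) plus NADPH (0.5 mg/mL final) added alongside compounds to p53RE-bla cells; 16 h 37 C exposure; beta-lactamase read by LiveBLAzer fluorescence.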

[6] = p53 small molecule agonists, cell-based qHTS assay with rat liver microsomes (AID 1963578)
Method in brief: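 Metabolic activation by rat liver microsomes and NADPH, each 0.5 mg/mL final, added right after compounds to p53RE-bla reporter cells (4,000/well, plated 5 h earlier). 16 h at 37 C, then LiveBLAzer substrate for 2 h at room temperature in the dark; fluorescence read-out.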

[7] = p53 small molecule agonists, cell-based qHTS assay with rat liver microsomes: qHTS cell viability counter screen (AID 1963580); further: nearly all actives have a fitted effect of over 45% in size
Method in brief: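 Rat liver microsome (0.5 mg/mL final) and NADPH (0.5 mg/mL final) co-incubation with compounds for 16 h at 37 C on HCT-116 p53RE-bla cells; cytotoxicity taken from intracellular ATP luminescence.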

[8] = p53 small molecule agonists, cell-based qHTS assay: qHTS cell viability counter screen (AID 1963581); further: nearly all actives have a fitted effect of over 45% in size; further: potency means the concentration at half of the fitted maximal effect
Method in brief: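 ATP content measured by luminescence in HCT-116 p53RE-bla cells treated 16 h at 37 C, same wells as the reporter screen.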

[9] = p53 small molecule agonists, cell-based qHTS assay (AID 1963582; active means well fitted activation curve with a large enough effect in the signal ratio in the repeat runs, not every such curve was filed as active; the % refers to the signal ratio)
Method in brief: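 16 h compound exposure (37 C) of p53 response element–bla cells, preceded by 5 h recovery at 37 C/5% CO2; read-out via LiveBLAzer B/G FRET substrate, 2 h RT, fluorescence intensity.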

[10] = molecular target: 5-hydroxytryptamine receptor 2A (Homo sapiens) (UniProt P28223); experiment: 5-hydroxytryptamine receptor 2A (HTR2A) small molecule antagonists, cell-based qHTS assay (AID 1963586); further: nearly all actives have a fitted effect of over 45% in size
5-hydroxytryptamine receptor 2A (Homo sapiens), sequence (P28223 whole entry, looked up): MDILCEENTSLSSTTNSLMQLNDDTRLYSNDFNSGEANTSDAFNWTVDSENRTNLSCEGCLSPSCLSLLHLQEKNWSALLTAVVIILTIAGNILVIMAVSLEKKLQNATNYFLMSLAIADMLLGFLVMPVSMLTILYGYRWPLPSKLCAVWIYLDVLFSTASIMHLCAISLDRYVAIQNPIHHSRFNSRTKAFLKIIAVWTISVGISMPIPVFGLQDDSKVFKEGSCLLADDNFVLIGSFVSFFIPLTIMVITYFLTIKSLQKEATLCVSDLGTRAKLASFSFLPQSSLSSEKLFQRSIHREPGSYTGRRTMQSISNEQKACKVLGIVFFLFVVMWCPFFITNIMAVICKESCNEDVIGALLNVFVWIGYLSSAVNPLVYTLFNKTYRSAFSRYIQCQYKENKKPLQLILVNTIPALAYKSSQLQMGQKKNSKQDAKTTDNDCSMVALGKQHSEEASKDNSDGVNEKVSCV
Method in brief: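 CHO cells stably expressing human HTR2A were plated for 18 h at 37 C, then loaded with calcium dye for 1 h. Compounds were preincubated 5 min at room temperature before DOI (4 nM solution) was added. Kinetic fluorescence was read for 3 min.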

[11] = molecular target: 5-hydroxytryptamine receptor 2A (Homo sapiens) (UniProt P28223); experiment: 5-hydroxytryptamine receptor 2A (HTR2A) small molecule agonists, cell-based qHTS assay (AID 1963587); further: nearly all actives have a fitted effect of over 30% in size
Method in brief: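 Kinetic calcium-flux fluorescence (2 min, 1 sec intervals) after compound addition in agonist mode. HTR2A-CHO cells were cultured 18 h, then dye-loaded 1 h at 37 C.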

[12] = molecular target: Muscarinic acetylcholine receptor M1 (Homo sapiens) (UniProt P11229); experiment: Cholinergic receptor muscarinic 1 (CHRM1) small molecule antagonists, cell-based qHTS assay (AID 1963588); further: nearly all actives have a fitted effect of over 40% in size
Muscarinic acetylcholine receptor M1 (Homo sapiens), sequence (P11229 whole entry, looked up): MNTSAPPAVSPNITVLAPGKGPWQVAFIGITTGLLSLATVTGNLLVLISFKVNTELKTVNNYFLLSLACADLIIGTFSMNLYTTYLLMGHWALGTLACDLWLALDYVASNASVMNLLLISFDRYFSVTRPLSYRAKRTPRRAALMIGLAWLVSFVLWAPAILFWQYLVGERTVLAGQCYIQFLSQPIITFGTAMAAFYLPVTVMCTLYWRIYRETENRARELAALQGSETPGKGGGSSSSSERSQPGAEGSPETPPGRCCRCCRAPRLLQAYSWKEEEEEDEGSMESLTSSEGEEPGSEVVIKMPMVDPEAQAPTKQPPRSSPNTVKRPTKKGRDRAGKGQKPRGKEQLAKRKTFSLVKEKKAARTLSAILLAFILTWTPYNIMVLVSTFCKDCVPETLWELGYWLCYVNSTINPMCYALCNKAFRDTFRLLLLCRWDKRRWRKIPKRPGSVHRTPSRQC
Method in brief: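 Compounds were tested at 15 concentrations in three independent runs. Dye-loaded CHRM1-CHO cells were exposed 5 min at room temperature before stimulation by acetylcholine added at 50nM. Intracellular calcium was read kinetically on FDSS for 3 min.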

[13] = cAMP Responsive Elements (CRE) small molecule agonists, cell-based qHTS assay (AID 1963590)
Method in brief: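 HEK 293T cells stably bearing CRE-bla were plated at 2,000 cells per well and rested 18 h. Compounds, positive controls or DMSO were added for 3 h at 37 C. LiveBLAzer B/G substrate was then loaded for 2 h at room temperature.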

[14] = cAMP Responsive Elements (CRE) small molecule antagonists, cell-based qHTS assay (AID 1963591; active means well fitted inhibition curve with a large enough effect in the signal ratio in the repeat runs, not every such curve was filed as active; the % refers to the signal ratio)
Method in brief: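 First, CRE-bla HEK293T cells settled 18 h at 37 C. Next, compound and 0.25 uM final NKH477 were applied for 3 h. Last, LiveBLAzer B/G substrate was loaded for 2 h at room temperature.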

[15] = molecular target: Beta-2 adrenergic receptor (Homo sapiens) (UniProt P07550); experiment: Adrenergic beta2 receptor (ADRB2) small molecule antagonists, cell-based qHTS assay (AID 1963592); further: series mostly up to about 92 µM; nearly all actives have a fitted effect of over 50% in size
Beta-2 adrenergic receptor (Homo sapiens), sequence (P07550 whole entry, looked up): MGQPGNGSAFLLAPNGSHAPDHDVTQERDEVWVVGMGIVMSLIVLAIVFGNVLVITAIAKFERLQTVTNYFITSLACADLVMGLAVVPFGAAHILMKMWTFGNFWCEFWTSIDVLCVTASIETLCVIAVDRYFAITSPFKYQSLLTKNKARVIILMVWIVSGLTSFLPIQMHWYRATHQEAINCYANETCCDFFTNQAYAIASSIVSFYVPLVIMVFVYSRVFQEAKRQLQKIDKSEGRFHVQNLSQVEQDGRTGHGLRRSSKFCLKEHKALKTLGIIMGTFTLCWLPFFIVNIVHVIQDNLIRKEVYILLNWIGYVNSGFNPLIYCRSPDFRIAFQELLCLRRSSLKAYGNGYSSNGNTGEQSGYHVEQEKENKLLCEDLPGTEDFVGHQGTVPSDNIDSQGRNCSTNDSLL
Method in brief: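 Assay format: CHO-ADRB2 cells, 18-20hr seeding at 37C/5% CO2, then compound plus 1nM isoproterenol agonist mix for 0.5hr RT. Homogeneous time-resolved fluorescence cAMP detection after 1hr, expressed as 665/615 nm ratio.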

[16] = molecular target: D(2) dopamine receptor (Homo sapiens) (UniProt P14416); experiment: Dopamine D2 receptor (DRD2) small molecule agonists, cell-based qHTS assay (AID 1963594); further: nearly all actives have a fitted effect of over 35% in size
D(2) dopamine receptor (Homo sapiens), sequence (P14416 whole entry, looked up): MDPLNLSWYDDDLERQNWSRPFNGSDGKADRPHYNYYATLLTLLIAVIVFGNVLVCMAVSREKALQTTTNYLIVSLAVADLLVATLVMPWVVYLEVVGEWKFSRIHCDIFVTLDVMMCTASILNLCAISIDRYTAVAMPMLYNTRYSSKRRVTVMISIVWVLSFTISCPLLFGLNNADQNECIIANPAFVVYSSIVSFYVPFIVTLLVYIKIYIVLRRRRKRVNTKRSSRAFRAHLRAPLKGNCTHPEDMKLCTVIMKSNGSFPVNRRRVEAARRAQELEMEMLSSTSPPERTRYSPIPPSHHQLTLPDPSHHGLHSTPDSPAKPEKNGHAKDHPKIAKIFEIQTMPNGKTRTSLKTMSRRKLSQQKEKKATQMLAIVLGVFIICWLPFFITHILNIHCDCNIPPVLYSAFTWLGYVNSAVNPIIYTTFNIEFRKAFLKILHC
Method in brief: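 cAMP accumulation in DRD2-HEK293 cells measured by HTRF after 1 h detection; compounds added 10 min before NKH477 (200nM […]) forskolin-analogue stimulation, 30 min at room temperature, with Ro20-1724 present at 0.1 mM final.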

[17] = molecular target: D(2) dopamine receptor (Homo sapiens) (UniProt P14416); experiment: Dopamine D2 receptor (DRD2) small molecule antagonists, cell-based qHTS assay (AID 1963595; active means well fitted inhibition curve with a large enough effect in the signal ratio in the repeat runs, with a control signal flat; the % refers to the signal ratio)
Method in brief: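 Human DRD2 antagonist qHTS measuring cAMP by HTRF. The cells are exposed to compound for 10 min, then to NKH477 (200 nM) and quinpirole (12 nM) for 30 min at RT, with Ro20-1724 (0.1 mM) present throughout.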

[18] = p53 small molecule agonists, cell-based qHTS assay with human liver microsomes: qHTS cell viability counter screen (AID 1963579); further: nearly all actives have a fitted effect of over 45% in size
Method in brief: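 Metabolic activation used human liver microsomes and NADPH, both 0.5 mg/mL final, over 16 hours at 37 C on p53RE-bla cells (4,000/well). Cytotoxicity measured by CellTiter-Glo luminescence, 30 min at room temperature.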

[19] = molecular target: Muscarinic acetylcholine receptor M1 (Homo sapiens) (UniProt P11229); experiment: Cholinergic receptor muscarinic 1 (CHRM1) small molecule agonists, cell-based qHTS assay (AID 1963589); further: nearly all actives have a fitted effect of over 35% in size
Method in brief: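 Homogeneous fluorescence calcium flux, agonist mode. Human M1-expressing CHO cells; compound dosed at 15 concentrations, three independent runs; signal sampled every 1 sec.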

[20] = molecular target: Beta-2 adrenergic receptor (Homo sapiens) (UniProt P07550); experiment: Adrenergic beta2 receptor (ADRB2) small molecule agonists, cell-based qHTS assay (AID 1963593);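 further: CHO cells stably overexpressing human ADRB2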
Method in brief: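 CHO cells stably over-expressing ADRB2 were plated overnight at 37C, then dosed with compounds plus a stimulation mix containing 100uM IBMX and 25uM Ro-20-1724 for 0.5hr at room temperature. cAMP was measured by HTRF competition, 1hr.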

C[N+](C)(C)CC1CO1 (stereo unspecified)
Potency [1]: inactive
Potency [2]: inactive
Potency [3]: inactive
Potency [4]: inactive
Potency [5]: inactive
Potency [6]: inactive
Potency [7]: inactive
Potency [8]: inactive
Potency [9]: inactive
Potency [10]: inactive
Potency [11]: inactive
Potency [12]: inactive
Potency [13]: inactive
Potency [14]: inactive
Potency [15]: inactive
Potency [16]: inactive
Potency [17]: inactive

CCOC(=O)CBr
Potency [1]: inactive
Potency [2]: inactive
Potency [3]: inactive
Potency [4]: inactive
Potency [5]: inactive
Potency [18]: inactive
Potency [7]: inactive
Potency [9]: inactive
Potency [10]: inactive
Potency [11]: inactive
Potency [12]: inactive
Potency [19]: inactive
Potency [13]: inactive
Potency [14]: inactive
Potency [15]: inactive
Potency [16]: inactive
Potency [17]: inactive

CC(=O)c1cc(C(C)(C)C)cc2c1CCC2(C)C
Potency [1]: inactive
Potency [2]: inactive
Potency [3]: inactive
Potency [4]: inactive
Potency [5]: inactive
Potency [18]: inactive
Potency [7]: inactive
Potency [9]: inactive
Potency [11]: inactive
Potency [12]: inactive
Potency [13]: inactive
Potency [14]: inactive
Potency [16]: inactive
Potency [17]: inactive

CN1C(=O)[C@@H](NC(=O)c2cc3ccccc3[nH]2)N=C(c2ccccc2)c2ccccc21
Potency [1]: inactive
Potency [2]: inactive
Potency [3]: inactive
Potency [4]: inactive
Potency [5]: inactive
Potency [18]: inactive
Potency [7]: inactive
Potency [8]: inactive
Potency [10]: inactive
Potency [11]: inactive
Potency [12]: inactive
Potency [19]: inactive
Potency [13]: inactive
Potency [14]: inactive
Potency [15]: inactive
Potency [16]: inactive
Potency [17]: inactive

CCc1nn(C)c(C(=O)NCc2ccc(C(C)(C)C)cc2)c1Cl
Potency [1]: inactive
Potency [2]: inactive
Potency [3]: inactive
Potency [4]: inactive
Potency [5]: inactive
Potency [6]: inactive
Potency [10]: inactive
Potency [11]: inactive
Potency [12]: inactive
Potency [19]: inactive
Potency [15]: inactive
Potency [20]: inactive

N#C/C=C/c1ccccc1
Potency [1]: inactive
Potency [2]: inactive
Potency [3]: inactive
Potency [4]: inactive
Potency [5]: inactive
Potency [18]: inactive
Potency [7]: inactive
Potency [8]: inactive
Potency [10]: inactive
Potency [11]: inactive
Potency [12]: inactive
Potency [19]: inactive
Potency [14]: inactive
Potency [20]: inactive
Potency [16]: inactive
Potency [17]: inactive

C[C@]12CC[C@H](O)C[C@H]1CC[C@@H]1[C@@H]2C[C@@H](O)[C@]2(C)[C@@H](C3=CC(=O)OC3)CC[C@]12O
Potency [1]: 3.44 µM (active)
Potency [2]: inactive
Potency [3]: inactive
Potency [4]: inactive
Potency [5]: inactive
Potency [6]: inactive
Potency [8]: 1.82 µM (active)
Potency [10]: inactive
Potency [11]: inactive
Potency [12]: inactive
Potency [19]: inactive
Potency [16]: inactive
Potency [17]: inactive

Nc1ccc(Cc2ccc(N)c(Cl)c2)cc1Cl
Potency [1]: inactive
Potency [2]: inactive
Potency [3]: inactive
Potency [4]: inactive
Potency [5]: inactive
Potency [6]: inactive
Potency [8]: inactive
Potency [9]: inactive
Potency [12]: inactive
Potency [19]: inactive
Potency [13]: inactive
Potency [16]: inactive
Potency [17]: inactive

Oc1cc(Cl)c(Cl)c(Cl)c1
Potency [1]: 65 µM (active)
Potency [2]: inactive
Potency [3]: inactive
Potency [4]: inactive
Potency [5]: inactive
Potency [6]: inactive
Potency [7]: inactive
Potency [8]: inactive
Potency [10]: inactive
Potency [11]: inactive
Potency [12]: inactive
Potency [19]: inactive
Potency [15]: inactive
Potency [16]: inactive
Potency [17]: inactive

Cc1cc(C)cc(OP(=O)(Oc2cc(C)cc(C)c2)Oc2cc(C)cc(C)c2)c1
Potency [1]: inactive
Potency [2]: inactive
Potency [3]: inactive
Potency [4]: inactive
Potency [5]: inactive
Potency [18]: inactive
Potency [7]: inactive
Potency [8]: inactive
Potency [9]: inactive
Potency [10]: inactive
Potency [11]: inactive
Potency [12]: inactive
Potency [19]: inactive
Potency [13]: inactive
Potency [14]: inactive
Potency [15]: inactive
Potency [16]: inactive
Potency [17]: inactive

Clc1cc2c(cc1Cl)Oc1cc(Cl)c(Cl)cc1O2
activity, positive = activation [1]: 4.08% [at 0.349 µM]
activity change [2]: 1.13% [at 0.217 µM, active compounds read high]
activation [3]: -3.37% [at 0.29 µM]
activation [4]: 0.634% [at 0.217 µM]
activation [5]: 0.165% [at 0.249 µM]
activation [6]: -1.51% [at 0.249 µM]
activity change, negative = cytotoxicity [7]: 0.149% [at 0.249 µM]
activity change, negative = cytotoxicity [8]: 1.19% [at 0.249 µM]
activation [9]: 1.03% [at 0.249 µM]
activation [13]: 0.0128% [at 0.349 µM]
activity change, negative = inhibition [14]: -0.651% [at 0.349 µM]
activation [16]: 0.882% [at 0.349 µM]
activity change, negative = inhibition [17]: -6.33% [at 0.348 µM]

O=C(CBr)Nc1ccc(Cl)cc1C(=O)c1ccccc1F
Potency [1]: inactive
Potency [2]: inactive
Potency [3]: inactive
Potency [4]: inactive
Potency [5]: inactive
Potency [6]: inactive
Potency [7]: inactive
Potency [10]: inactive
Potency [11]: inactive
Potency [12]: inactive
Potency [19]: inactive
Potency [13]: inactive
Potency [15]: inactive
Potency [20]: inactive
Potency [16]: inactive
Potency [17]: inactive
